Values without a mark were called inactive. The source made the active and inactive calls. Cut-off read from the data, not from the text of the source: active = fold change permeability below about 0.7 or above about 1.3; inactive = in between.
Assay: compounds altering in vitro BBB leakiness – cell-based, FITC-avidin fluorescence, HTS, primary screen (AID 1963498); note: test concentration not given here
Details: brain endothelial barrier, actives lie on both sides
For `N[C@@H](Cc1ccc(F)cc1)C(=O)O`, the fold change permeability was 0.8. `C[C@H](CS)C(=O)N1CCC[C@H]1C(=O)O` gave a fold change permeability of 1. For `CNC(=O)c1c(F)cccc1Nc1nc(Nc2cc3c(cc2OC)CCN3C(=O)CN(C)C)nc2[nH]ccc12`, the fold change permeability was 1.6 (active). For `N[C@@H](COP(=O)(O)O)C(=O)O`, the fold change permeability was 1. `CN(C)C(=O)/N=N/C(=O)N(C)C` showed a fold change permeability of 1. `COc1cc2ncnc(Nc3cccc(Br)c3)c2cc1OC` gave a fold change permeability of 1.1. In the case of `Cn1ccc2cc3c(cc21)CCN3C(=O)Nc1cccnc1`, the fold change permeability is reported as 1.4 (active). Molecule `N[C@@H](CCC(=O)N[C@@H](CSN=O)C(=O)NCC(=O)O)C(=O)O` has a fold change permeability of 0.8. For `O=[N+]([O-])c1ccc2c(c1)S(=O)(=O)C=C2`, the fold change permeability was 2.1 (active). In the case of `Nc1ncnc2c1ncn2C1CCCO1` (centres undefined), the fold change permeability is reported as 1. `C[n+]1cccc(C(N)=O)c1` showed a fold change permeability of 0.9. In the case of `C[C@H](Cc1ccccc1)Nc1ncnc2c1ncn2[C@@H]1O[C@H](CO)[C@H](O)C1O` (some centres undefined), the fold change permeability is reported as 1.3 (active). For `C[C@H](CSC(=O)c1ccccc1)C(=O)N1C[C@@H](Sc2ccccc2)C[C@H]1C(=O)O`, the fold change permeability was 1. For `Oc1cc2c(cc1O)C(c1ccccc1)CNCC2` (centres undefined), the fold change permeability was 0.7 (active). For `C[C@H]1CC(=O)Nc2cc(C(=O)NCCC3CC3)ccc2N1C(=O)N1CC2CC2C1` (some centres undefined), the fold change permeability was 1.1. With `CCc1ccc2c(-c3cccc(Cl)c3)nc(=O)n(CC)c2n1` the fold change permeability was 1.5 (active). In the case of `CCCCCN(CCCCC)C(=O)C(CCC(=O)O)NC(=O)c1ccc(Cl)c(Cl)c1` (centres undefined), the fold change permeability is reported as 1.4 (active). With `O=c1c2ccccc2[nH]c(=S)n1CCN1CCC(=C(c2ccc(F)cc2)c2ccc(F)cc2)CC1` the fold change permeability was 1.6 (active). With `CN(C)CC/C=C1\c2ccccc2COc2ccccc21` the fold change permeability was 1.4 (active). With `NCc1c[nH]c(=S)n1[C@H]1CCc2c(F)cc(F)cc2C1` the fold change permeability was 1.4 (active). In the case of `O=C(O)Cc1c[nH]c2ccc(O)cc12`, the fold change permeability is reported as 1.1. `CN(C)C(=O)Nc1cccc(-c2ccc(N(C)C)cc2)c1` showed a fold change permeability of 1.1. With `C[C@](N)(Cc1ccc(O)c(O)c1)C(=O)O` the fold change permeability was 0.8. For `CC(C)(C)c1ccc(/C=C/C(=O)Nc2ccc3c(c2)OCCO3)cc1`, the fold change permeability was 2 (active). For `N[C@H](C(=O)O)c1cc(O)cc(O)c1`, the fold change permeability was 1.2. Work on `C#CCn1c(=O)c2c(ncn2C)n(C)c1=O` yielded a fold change permeability of 0.9. In the case of `N#Cc1cc([N+](=O)[O-])c2sc(C(N)=O)[n+]([O-])c2c1`, the fold change permeability is reported as 1.3 (active). Molecule `N[C@@H](Cc1cc(CP(=O)(O)O)cc(-c2ccccc2Cl)c1)C(=O)O` has a fold change permeability of 0.9. In the case of `CN1C2CCCC1CC(NC(=O)c1nn(C)c3ccccc13)C2` (centres undefined), the fold change permeability is reported as 1.4 (active). In the case of `C=C1C(=O)O[C@@H]2[C@H]3O[C@]3(C)CC/C=C(\C)CC[C@@H]12`, the fold change permeability is reported as 1.3 (active). For `CN(C(=O)CCCOc1ccc2[nH]c(=O)ccc2c1)C1CCCCC1`, the fold change permeability was 0.9. In the case of `CCCCS(=N)(=O)CC[C@H](N)C(=O)O` (some centres undefined), the fold change permeability is reported as 0.9. For `CCCCNc1ccc(C(=O)OCCN(C)C)cc1`, the fold change permeability was 1.8 (active). In the case of `COc1ccccc1N1CCN(CCCNc2c(C)c(=O)n(C)c(=O)n2C)CC1`, the fold change permeability is reported as 1.5 (active). In the case of `CC(C)NCC(O)COc1ccc(COCCOC(C)C)cc1` (centres undefined), the fold change permeability is reported as 0.8. For `NC1(C(=O)O)CC1`, the fold change permeability was 0.9. Work on `NC(=Nc1ccc(OCCCCCOc2ccc(N=C(N)c3ccccc3)cc2)cc1)c1ccccc1` yielded a fold change permeability of 1. In the case of `N[C@@H](Cc1ccc(O)c(O)c1)C(=O)O`, the fold change permeability is reported as 0.8. With `COC(=O)C(C)(N)Cc1ccc(O)cc1` (centres undefined) the fold change permeability was 0.8.
